Values joined by “and” are separate entries in the source; they are usually repeats but may differ in a detail not shown here. Equal entries are not always repeated. The campaign covered roughly 5,500 compounds. About 2,000 (36%) were called active. About 18% were inconclusive and are not listed. Rule as the data show it: active = normalized growth mostly below about 0.91 (no sharp cut-off); inconclusive = no clear call, values can overlap the other calls; inactive = mostly above about 0.92. The list shows a part of the results.
Assay: chemical genetic growth profiling, strain panel (AID 1159580);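 also: tested at 20 µM; growth read once vehicle control cultures reached saturation at 30 °C; 1 = growth at the plate median or of vehicle wells; lower values mean less growth of the strain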
Conditions: S. cerevisiae deletion strains, growth OD

Measured: normalized growth

COC(=O)C1=CCCN(C)C1
inactive: locus YAL013W, strain DEP1, stronger effect = lower value 1 and 1.01 | locus YAL021C, strain ccr4, stronger effect = lower value 1.03 | locus YAL026C, strain drs2, stronger effect = lower value 1.02 | locus YAL030W, strain snc1, stronger effect = lower value 1 | locus YAL040C, strain CLN3, stronger effect = lower value 0.997 | locus YBL061C, strain skt5, stronger effect = lower value 1.02 | locus YBR009C, strain hhf1, stronger effect = lower value 0.986 | locus YBR021W, strain FUR4, stronger effect = lower value 1 | locus YBR023C, strain chs3, stronger effect = lower value 1.02 | locus YBR171W, strain sec66, stronger effect = lower value 1.02 | locus YBR229C, strain ROT2, stronger effect = lower value 0.954 | locus YBR231C, strain swc5, stronger effect = lower value 0.999 | locus YBR279W, strain paf1, stronger effect = lower value 1.02 | locus YCL011C, strain gbp2, stronger effect = lower value 1.01 | locus YCL016C, strain dcc1, stronger effect = lower value 1.02 | locus YCL029C, strain bik1, stronger effect = lower value 0.983 | locus YCL069W, strain vba3, stronger effect = lower value 0.988 | locus YCR088W, strain abp1, stronger effect = lower value 1.01 | locus YDL005C, strain med2, stronger effect = lower value 0.998 | locus YDL035C, strain GPR1, stronger effect = lower value 0.993 | locus YDL040C, strain nat1, stronger effect = lower value 0.993 | locus YDL074C, strain BRE1, stronger effect = lower value 0.99 | locus YDL101C, strain DUN1, stronger effect = lower value 0.976 | locus YDL134C, strain PPH21, stronger effect = lower value 0.969 | locus YDL185W, strain tfp1, stronger effect = lower value 0.992 | locus YDL192W, strain arf1, stronger effect = lower value 0.983 | locus YDR001C, strain nth1, stronger effect = lower value 1 | locus YDR069C, strain doa4, stronger effect = lower value 0.993 | locus YDR101C, strain arx1, stronger effect = lower value 0.989 | locus YDR137W, strain rgp1, stronger effect = lower value 1.02 | locus YDR150W, strain NUM1, stronger effect = lower value 0.973 and 1.01 | locus YDR159W, strain sac3, stronger effect = lower value 0.94 | locus YDR162C, strain NBP2, stronger effect = lower value 0.991 | locus YDR195W, strain ref2 0.956 | locus YDR297W, strain sur2, stronger effect = lower value 1 | locus YDR318W, strain mcm21, stronger effect = lower value 0.99 | locus YDR334W, strain swr1, stronger effect = lower value 1 | locus YDR335W, strain msn5, stronger effect = lower value 1.02 | locus YDR388W, stronger effect = lower value 0.994 | locus YDR392W, strain spt3, stronger effect = lower value 0.977 | locus YDR502C, strain sam2, stronger effect = lower value 1 | locus YEL003W, strain gim4, stronger effect = lower value 0.997 | locus YEL037C, strain rad23, stronger effect = lower value 1.02 | locus YEL061C, strain CIN8 (second series), stronger effect = lower value 0.988 | locus YEL061C, strain CIN8, stronger effect = lower value 0.991 | locus YER002W, strain NOP16, stronger effect = lower value 0.986 | locus YER015W, strain faa2, stronger effect = lower value 1 | locus YER016W, strain bim1, stronger effect = lower value 1.02 | locus YER110C, stronger effect = lower value 0.969 | locus YER111C, strain swi4, stronger effect = lower value 1.01 | locus YER155C, strain BEM2 (second series), stronger effect = lower value 0.984 | locus YER155C, strain BEM2, stronger effect = lower value 1.02 | locus YER167W, strain BCK2, stronger effect = lower value 0.995 | locus YFR010W, strain ubp6, stronger effect = lower value 0.984 | locus YGL078C, strain dbp3, stronger effect = lower value 0.988 | locus YGL086W, strain mad1, stronger effect = lower value 0.994 | locus YGL167C, strain pmr1, stronger effect = lower value 1.01 | locus YGL173C, strain kem1, stronger effect = lower value 0.976 | locus YGL227W, strain vid30, stronger effect = lower value 0.998 | locus YGL240W, strain doc1, stronger effect = lower value 0.974 | locus YGL248W, strain PDE1, stronger effect = lower value 0.978 | locus YGL253W, strain hxk2, stronger effect = lower value 1.02 | locus YGR078C, strain PAC10, stronger effect = lower value 0.991 | locus YGR135W, strain pre9, stronger effect = lower value 0.983 | locus YGR229C, strain SMI1, stronger effect = lower value 1 | locus YGR252W, strain gcn5, stronger effect = lower value 0.945 | locus YHR013C, strain ard1, stronger effect = lower value 1.03 | locus YHR027C, strain rpn1, stronger effect = lower value 0.996 | locus YHR030C, strain SLT2, stronger effect = lower value 0.986 and 0.989 | locus YHR079C, strain IRE1 (second series), stronger effect = lower value 0.994 | locus YHR079C, strain IRE1, stronger effect = lower value 1.05 | locus YHR094C, strain hxt1, stronger effect = lower value 0.996 | locus YHR129C, strain ARP1, stronger effect = lower value 0.993 | locus YHR142W, strain chs7, stronger effect = lower value 1.03 | locus YHR200W, strain rpn10, stronger effect = lower value 0.989 | locus YIL066C, strain RNR3, stronger effect = lower value 0.982 | locus YIL073C, strain SPO22, stronger effect = lower value 0.935 | locus YIL125W, strain kgd1, stronger effect = lower value 0.995 | locus YIR030C, strain dcg1, stronger effect = lower value 0.98 | locus YJL092W, strain hpr5, stronger effect = lower value 1.01 | locus YJL095W, strain BCK1 (second series), stronger effect = lower value 1.01 | locus YJL095W, strain BCK1, stronger effect = lower value 1.02 and 1 | locus YJL115W, strain asf1, stronger effect = lower value 1.02 | locus YJL129C, strain trk1, stronger effect = lower value 1.04 | locus YJL134W, strain LCB3, stronger effect = lower value 0.985 | locus YJL154C, strain vps35, stronger effect = lower value 0.996 | locus YJL164C, strain tpk1, stronger effect = lower value 0.998 | locus YJL166W, strain qcr8, stronger effect = lower value 0.998 | locus YJL168C, strain set2, stronger effect = lower value 1 | locus YJL187C, strain SWE1 (second series), stronger effect = lower value 0.973 | locus YJR043C, strain POL32, stronger effect = lower value 1 | locus YJR066W, strain TOR1, stronger effect = lower value 0.968 | locus YJR075W, strain HOC1, stronger effect = lower value 0.99 and 1.01 | locus YKL009W, strain mrt4, stronger effect = lower value 0.999
